The text below walks through data of PubChem BioAssay (NCATS).

Inconclusive results are not listed. Activity calls are given as the source filed them. Calls come from the whole dose curve; as a rule, active = well fitted cell-killing curve with a large enough effect; inconclusive = small, poorly fitted or top-dose-only effect, or effect the other way; inactive = no such curve, though single readings can be large or run the other way.
Potency is the fitted concentration of half-maximal effect.

The nature of the first experiment: Quantitative High-Throughput drug screen in 47 multiple myeloma cell lines against the NCATS MIPE library collection: ARD_JJKsccE7 cell viability assay (AID 1918929). The conditions noted are these: ARD myeloma cell line viability, CellTiter-Glo, 48 h; series mostly up to 45.8 µM. An outline of the steps: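 Approved and investigational drugs from MIPE 4.0 were added by pin tool to 500 cells per well. After 48 hours at 37C, ATP-based CellTiter-Glo luminescence indicated remaining viability.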
As for `Cc1ccccc1C(C(=O)NC1CCCCC1)N(C(=O)CNc1ccc(C#N)cc1)c1cccc(F)c1` (stereo not given), the Potency entry was “inactive”.

For the compound `C[C@H](c1ccc(F)cc1CCCC(=O)O)N(c1cc(F)ccc1F)S(=O)(=O)c1ccc(Cl)cc1`, the Potency result was “inactive”.

Consider `CC(C)CNc1ccnc(NCc2csc(-c3ccccc3)n2)n1`, for which the Potency is 5.9 µM (active).

Consider `CCN1C[C@H](C)n2c(c(O)c3c(=O)n(Cc4ccc(F)c(Cl)c4)nc(C(=O)NC)c32)C1=O`, for which the Potency entry is “inactive”.

With `CCc1cccc(CC)c1NC(=O)N1Cc2[nH]nc(NC(=O)c3ccc(N4CCN(C)CC4)cc3)c2C1`, the Potency is 1.18 µM (active).

In the case of `Cn1cnc(-c2cc3nccc(Oc4ccc(NC(=S)NC(=O)Cc5ccccc5)cc4F)c3s2)c1`, the Potency was 18.7 µM (active).

For the compound `CCCCC(F)(F)[C@@]1(O)CC[C@H]2[C@H](CC(=O)[C@@H]2CCCCCCC(=O)O)O1`, the Potency result was “inactive”.

With `c1cc(OCCN2CCCCC2)cc(-c2n[nH]c3ccc(-c4ncn[nH]4)cc23)c1`, the Potency is 2.35 µM (active).

Consider `CC1(COc2ccc3c(c2)ncn3-c2ccc3cccc(N4CCC(N)CC4)c3n2)COC1`, for which the Potency was 5.9 µM (active).

Regarding `CC(C)(C)c1nc(-c2cccc(NS(=O)(=O)c3c(F)cccc3F)c2F)c(-c2ccnc(N)n2)s1`, the Potency is 18.7 µM (active).

Take `COc1cc2ncnc(Nc3cc(Br)c(O)c(Br)c3)c2cc1OC`: the Potency was 13.2 µM (active).

Regarding `Nc1ncnc2c1c(-c1cccc(OCc3ccccc3)c1)cn2C1CC(CN2CCC2)C1` (stereo not given), the Potency was 2.96 µM (active).

Turning to `COc1ccc(CCC(=O)Nc2nc3ccc(Cl)cc3s2)cc1OC`, the Potency entry was “inactive”.

A short description of another experiment: Quantitative High-Throughput drug screen in 47 multiple myeloma cell lines against the NCATS MIPE library collection: Karpas620_DSMZ cell viability assay (AID 1918959). Note: nearly all actives have a fitted effect of over 30% in size. The conditions noted are these: Karpas620 myeloma viability, CellTiter-Glo ATP luminescence, 48 h; series mostly up to 45.8 µM. An outline of the steps:
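Viability readout: CellTiter-Glo luminescence following 5 min room-temperature incubation with reagent. Prior exposure: 48 h, 37C, humidified 5% CO2, 500 cells per well.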
Regarding `CCCCn1c(=O)n(Cc2ccccc2F)c(=O)c2[nH]c(Cc3ccc(NC(C)=O)cc3)nc21`, the Potency result is “inactive”.

Turning to `C[C@@H](NC(=O)c1ncnc(N)c1Cl)c1ncc(C(=O)Nc2cc(C(F)(F)F)c(Cl)cn2)s1`, the Potency was 26.4 µM (active).

For `CN(C)CCOc1cc(-c2cn[nH]c2)ccc1NC(=O)C1COc2ccccc2O1` (stereo not given), the Potency entry is “inactive”.

`Cc1c(C(=O)Nc2ccc(N3C[C@@H](C)O[C@@H](C)C3)nc2)cccc1-c1ccc(OC(F)(F)F)cc1`: the Potency was 8.33 µM (active).

Take `COC(=O)N1CCN(Cc2cccc(NC(=O)Nc3ccc(C)nc3)c2F)CC1`: the Potency entry was “inactive”.

As to `CS(=O)(=O)c1ccc(C2=C(c3ccccc3)C(=O)OC2)cc1`, the Potency entry was “inactive”.

As to `CCN1CCC(n2cc(CNc3cc(Cl)c4ncc(C#N)c(Nc5ccc(F)c(Cl)c5)c4c3)nn2)CC1`, the Potency is 5.9 µM (active).

Consider `Cc1cnc(-c2cc(N3CCN(C(=O)CCS(C)(=O)=O)CC3)ncc2Cl)c(C)c1`, for which the Potency result was “inactive”.

Take `CN(C)c1nc(Cc2ccc(NC(=O)c3ccc(C(F)(F)F)cc3)cc2)nc(N(C)C)c1CC(=O)O`: the Potency entry is “inactive”.

In the case of `Cc1ccccc1C(C(=O)NC1CCCCC1)N(C(=O)CNc1ccc(C#N)cc1)c1cccc(F)c1` (stereo not given), the Potency result is “inactive”.

As to `C[C@H](c1ccc(F)cc1CCCC(=O)O)N(c1cc(F)ccc1F)S(=O)(=O)c1ccc(Cl)cc1`, the Potency result is “inactive”.

For the compound `c1ccc(-c2oc3ncnc(NC[C@@H]4CCCO4)c3c2-c2ccccc2)cc1`, the Potency was 6.62 µM (active).

As for `CC(C)CNc1ccnc(NCc2csc(-c3ccccc3)n2)n1`, the Potency was 5.26 µM (active).

Take `CNC1CCC(N(Cc2cccc(-c3ccncc3)c2)C(=O)c2sc3ccccc3c2Cl)CC1` (stereo not given): the Potency is 16.6 µM (active).

Consider `CCN1C[C@H](C)n2c(c(O)c3c(=O)n(Cc4ccc(F)c(Cl)c4)nc(C(=O)NC)c32)C1=O`, for which the Potency is 0.0066 µM (active).

Regarding `c1cc(OCCN2CCCCC2)cc(-c2n[nH]c3ccc(-c4ncn[nH]4)cc23)c1`, the Potency entry is “inactive”.

As for `CC(C)(C)c1nc(-c2cccc(NS(=O)(=O)c3c(F)cccc3F)c2F)c(-c2ccnc(N)n2)s1`, the Potency was 20.9 µM (active).

Regarding `COc1ccc(-c2ccc3ncc4c(c3c2)n(-c2ccc(N3CCNCC3)c(C(F)(F)F)c2)c(=O)n4C)cn1`, the Potency is 0.0833 µM (active).

Take `Nc1ncnc2c1c(-c1cccc(OCc3ccccc3)c1)cn2C1CC(CN2CCC2)C1` (stereo not given): the Potency was 2.96 µM (active).

Consider `COc1ccc(CCC(=O)Nc2nc3ccc(Cl)cc3s2)cc1OC`, for which the Potency entry is “inactive”.

Another experiment in a line: Quantitative High-Throughput drug screen in 47 multiple myeloma cell lines against the NCATS MIPE library collection: KMM1_JCRB cell viability assay (AID 1918960). Note: nearly all actives have a fitted effect of over 30% in size. The settings on record: KMM1 myeloma viability, CellTiter-Glo ATP luminescence, 48 h; series mostly up to 45.8 µM. An outline of the steps: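 Myeloma cells at 500 per well in 1536-well format treated with MIPE 4.0 library by pin transfer for 48 h at 37C, 5% CO2. Viability from ATP luminescence (CellTiter-Glo), normalized to DMSO (100%) and media-only (0%) wells.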
As for `N#Cc1ccc(Oc2ccc3c(c2)COB3O)cc1`, the Potency is 16.6 µM (active).

Turning to `Cc1ccc2c(c1)c1c(n2CCc2ccc(C)nc2)CCN(C)C1`, the Potency result is “inactive”.

`CCCCn1c(=O)n(Cc2ccccc2F)c(=O)c2[nH]c(Cc3ccc(NC(C)=O)cc3)nc21`: the Potency result is “inactive”.

With `CC(=O)Nc1cccc(-n2c(=O)n(C3CC3)c(=O)c3c(Nc4ccc(I)cc4F)n(C)c(=O)c(C)c32)c1`, the Potency was 0.0935 µM (active).

Consider `Cn1c(=O)c(-c2c(Cl)cccc2Cl)cc2cnc(Nc3cccc(C(=O)O)c3)nc21`, for which the Potency is 0.209 µM (active).

For the compound `Cc1c(C(=O)Nc2ccc(N3C[C@@H](C)O[C@@H](C)C3)nc2)cccc1-c1ccc(OC(F)(F)F)cc1`, the Potency is 1.18 µM (active).

`O=C(Nc1cccc(C(F)(F)F)c1)Nc1cc(S(=O)(=O)NC2CC2)ccc1-c1ccsc1`: the Potency result is “inactive”.

Turning to `COC(=O)N1CCN(Cc2cccc(NC(=O)Nc3ccc(C)nc3)c2F)CC1`, the Potency entry is “inactive”.

Regarding `CS(=O)(=O)c1ccc(C2=C(c3ccccc3)C(=O)OC2)cc1`, the Potency result was “inactive”.

Regarding `CCN1CCC(n2cc(CNc3cc(Cl)c4ncc(C#N)c(Nc5ccc(F)c(Cl)c5)c4c3)nn2)CC1`, the Potency result was “inactive”.

With `CN(C)c1nc(Cc2ccc(NC(=O)c3ccc(C(F)(F)F)cc3)cc2)nc(N(C)C)c1CC(=O)O`, the Potency result is “inactive”.

With `COc1nccc(-c2c(-c3ccc(F)cc3)ncn2C2CCC(O)CC2)n1` (stereo not given), the Potency entry is “inactive”.

In the case of `Cc1ccccc1C(C(=O)NC1CCCCC1)N(C(=O)CNc1ccc(C#N)cc1)c1cccc(F)c1` (stereo not given), the Potency result is “inactive”.

Turning to `c1ccc(-c2oc3ncnc(NC[C@@H]4CCCO4)c3c2-c2ccccc2)cc1`, the Potency was 3.32 µM (active).

On to `CC(C)CNc1ccnc(NCc2csc(-c3ccccc3)n2)n1`, for which the Potency was 7.43 µM (active).

On to `CNC1CCC(N(Cc2cccc(-c3ccncc3)c2)C(=O)c2sc3ccccc3c2Cl)CC1` (stereo not given), for which the Potency is 18.7 µM (active).

As for `CCN1C[C@H](C)n2c(c(O)c3c(=O)n(Cc4ccc(F)c(Cl)c4)nc(C(=O)NC)c32)C1=O`, the Potency result is “inactive”.

Turning to `CCc1cccc(CC)c1NC(=O)N1Cc2[nH]nc(NC(=O)c3ccc(N4CCN(C)CC4)cc3)c2C1`, the Potency was 7.43 µM (active).

`CCCCC(F)(F)[C@@]1(O)CC[C@H]2[C@H](CC(=O)[C@@H]2CCCCCCC(=O)O)O1`: the Potency result was “inactive”.

With `CC(C)(C)c1nc(-c2cccc(NS(=O)(=O)c3c(F)cccc3F)c2F)c(-c2ccnc(N)n2)s1`, the Potency is 3.32 µM (active).

Regarding `Nc1ncnc2c1c(-c1cccc(OCc3ccccc3)c1)cn2C1CC(CN2CCC2)C1` (stereo not given), the Potency was 0.372 µM (active).

In the case of `COc1ccc(CCC(=O)Nc2nc3ccc(Cl)cc3s2)cc1OC`, the Potency entry was “inactive”.
